Measurements taken from PubChem BioAssay AID493084 (National Center for Advancing Translational Sciences (NCATS), 2011).
Where “and” joins values, the source holds several entries; their conditions need not be identical. Identical values can stand only once. The campaign covered roughly 360,000 compounds. About 650 (0.18%) were called active. Many of the other results were omitted from the sample, so actives are more common in it than they were. A number with no mark means an inactive call. Cut-off read from the data, not from the text of the source: active = activation above about 30%; inactive = the rest.

Molecular target: Thyrotropin-releasing hormone receptor (Homo sapiens) (UniProt P34981)
Assay: qHTS for Small Molecule Agonists and Allosteric Enhancers of Human TRH Receptor: Primary Screen for Agonists. Note: 0% is about no effect.
Conditions: TRHR cells, calcium flux fluo-8, FDSS agonist mode; at 2 µM; active compounds read high
Source text: NIH Chemical Genomics Center [NCGC] NIH Molecular Libraries Probe Centers Network [MLPCN] MLPCN Grant: MH089816-01 Assay Submitter (PI): Marvin Gershengorn This project aims to identify small drug-like molecules that activate (agonists) the thyrotropin releasing hormone (TRH) receptor (TRHR) or enhance its TRH-stimulated activity (allosteric enhancers). TRHR, a drug-accessible cell surface receptor expressed in specific brain regions, and its ligand TRH have been implicated in several central nervous system disorders, including depression and anxiety. Small molecule TRHR agonists or allosteric enhancers that are metabolically stable and able to cross the blood-brain barrier might serve as probes to elucidate the roles of brain TRH receptors in animal models, and might be valuable as lead compounds for the development of drugs to treat patients with central nervous system disorders. Upon TRHR-Gq activation in TRHR cells, intracellular calcium is released from stores in the endoplasmic reticulum. […] This primary screen measures compound-induced activation of calcium release.
For the HTS assay freshly prepared cells are plated at a density of 2000/well in 3 ul of complete DMEM medium containing 10% serum in 1536-well plates and cultured over night at 37 C in a humidified incubator with 5% CO2. The next day, 2 ul of a no wash calcium dye (ABD Bioquest) was added to the cells and plates were incubated at room temperature for 1 hour. For the assay, assay plates were loaded into the FDSS kinetic plate reader. A 10 cycle (1 second/cycle) baseline measurement is taken and then the FDSS online 1536 pintool delivers 23 nl of compound library (as well as TRH controls) to the plate. The plate is measured for kinetically at 1 cycle/sec for 180 seconds and is considered to be the agonist portion of the assay (eg, compounds which activate a positive calcium response during this portion are flagged as potential agonists). Following the 180 second read, 1 ul of either an EC20 (positive modulation assay) is delivered by an onboard pipette head. Measurements are taken kinetically for an additional 180 seconds. TRHR FDSS Screening Protocol 1. Reagent, 3 uL 2000 cells/well 1536 TC treated Black plate in media containing 10% FCS 2. Time, 18 hours, 33.5C 5% CO2 (cells grown at 37C) 3. Reagent, 2 uL ABD fluo-8 Ca dye 4. Time, 30 min-1.5hrs hours, Room temp (6 plates/batch) 5. Detector, EX 480/EM 530C, FDSS 10 cycles baseline (1sec/cycle) 6. Compound, 23 nL of stock solution from library 7. Detector, EX 480/EM 530C, FDSS […] (1sec/cycle) Agonist mode 8. Compound, 1 ul EC20 of TRH made up in HEPES HBSS, 10 nM final 9. Detector, EX 480/EM 530C, FDSS 100 cycles (1sec/cycle) Potentiator mode

Sequence of Thyrotropin-releasing hormone receptor (Homo sapiens) (P34981 whole entry, looked up): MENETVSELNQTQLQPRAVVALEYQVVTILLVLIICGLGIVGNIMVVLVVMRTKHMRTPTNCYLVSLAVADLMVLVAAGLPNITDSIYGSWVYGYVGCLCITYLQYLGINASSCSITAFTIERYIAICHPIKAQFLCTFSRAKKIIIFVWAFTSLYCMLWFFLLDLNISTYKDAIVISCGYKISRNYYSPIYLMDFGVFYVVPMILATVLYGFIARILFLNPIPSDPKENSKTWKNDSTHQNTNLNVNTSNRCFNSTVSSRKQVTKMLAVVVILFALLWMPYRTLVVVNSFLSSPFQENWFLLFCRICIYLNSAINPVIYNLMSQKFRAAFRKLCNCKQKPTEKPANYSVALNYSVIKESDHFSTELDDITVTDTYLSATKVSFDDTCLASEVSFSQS

| SMILES | activation |
| --- | --- |
| O=S(=O)(c1ccc(Br)cc1)c1nnn2c1nc(N1CCOCC1)c1sccc12 | -0.0076% |
| CCCCN1C(=O)c2[nH]nc(-c3ccccc3O)c2C1c1cccc(OCc2ccccc2)c1 (stereo unspecified) | 0.132% |
| CCOc1ccc(NC(=O)c2cnn(-c3ccccc3)c2-n2cccc2)cc1 | -2.32% |
| COc1cccc(-c2ccc3c(c2)S(=O)(=O)c2cccc(C(=O)O)c2C3=O)c1OC | 0.018% |
| COc1ccc(-c2nc(Cn3c(=O)cc(C)c4c(C)nn(-c5ccccc5)c43)c(C)o2)c(OC)c1 | 0.643% |
| Cc1ccccc1CNC(=O)C1CCCN(S(=O)(=O)N(C)c2ccc(F)cc2)C1 (stereo unspecified) | -0.334% |
| Cc1ccc(C)c(Cn2c(=O)n(CCC(=O)NCc3ccc4c(c3)OCO4)c(=O)c3sccc32)c1 | -0.659% |
| CCc1ccccc1NC(=O)CCOc1ccccc1 | 0.744% and -1.55% |
| COc1ccc(CCNC(=O)Cn2c(=O)cc(C(F)(F)F)c3c(C)nn(C)c32)c(OC)c1 | -0.214% |
| O=C(/C=C(O)/C=C/c1ccc(O)cc1)/C=C/c1ccc(O)cc1 | 150% (active) |
| Cc1ccc2nc(/C(C#N)=C/c3ccc(-c4ccc(C(=O)OC(C)C)cc4)o3)[nH]c2c1 | 69.6% (active) |
| Cc1cc2nc3c(=O)n(Cc4ccccc4)c(=O)[nH]c3nc2cc1N | 134% (active) |
| COc1cc(/C=C(\C#N)c2nc3c(s2)CC(C)CC3)ccc1O (stereo unspecified) | 38.3% (active) |
| Cc1nn(C)cc1N1C(=O)c2cccc3c(N)ccc(c23)C1=O | 172% (active) |
| O=C(CNC(=O)c1ccc(Cl)c(C(F)(F)F)c1)OC(C(=O)Nc1cc(C(F)(F)F)ccc1Cl)c1ccccc1 (stereo unspecified) | 1.33% |
| Cn1ccc2cc(S(=O)(=O)N3CCCC(C(=O)NCc4ccccc4F)C3)ccc21 (stereo unspecified) | -0.718% |
| CCOc1ccc(/C=C(\C#N)c2nc3ccccc3c(=O)[nH]2)cc1OC | 2.27% |
| O=C(C1=C(O)C(=O)N(c2ncccn2)C1c1cccs1)c1ccco1 (stereo unspecified) | 1.88% |
| CCCNC(=O)C(CC)n1nc(CC)n2c(cc3oc(C)cc32)c1=O (stereo unspecified) | 0.892% |

| SMILES | activation |
| --- | --- |
| O=C1CCN(Cc2ccc([N+](=O)[O-])cc2)CCN1[C@H](CO)Cc1ccccc1 | 1.11% |
| CCC(C)Nc1oc(-c2ccc(COc3ccc(Cl)cc3)o2)nc1C#N (stereo unspecified) | 0.327% |
| O=C(CNC(=O)c1ccc(Cl)cc1Cl)OC(C(=O)Nc1cc(C(F)(F)F)ccc1Cl)c1ccccc1 (stereo unspecified) | -0.435% |
| CCOC(=O)CNC(=O)c1cc2c(=O)n3cccc(C)c3nc2s1 | -0.701% |
| Cc1ccc(NC(=O)c2oc3ccc(S(=O)(=O)N4CCCCC4)cc3c2C)cc1Cl | 1.26% |
| CCOc1cc(-c2nnc(SCC(=O)NC3CCCC3)nc2-c2ccc(OC)c(OCC)c2)ccc1OC | 0.306% |
| CCCC12CN3CC(CCC)(CN(C1)C3c1c[nH]c3ccc(OC)cc13)C2=O (stereo unspecified) | 2.39% |
| COc1ccc(C2C(=O)N(C3CCCCC3)CC(=O)N2Cc2ccccc2Cl)cc1OC (stereo unspecified) | -1.14% |
| CCc1ccc2oc(-c3ccc(C)c(NC(=O)/C=C/c4ccco4)c3)nc2c1 | -0.323% |
| CCN(CCCNC(=O)Cn1ncc2c([nH]c3ccccc32)c1=O)c1cccc(C)c1 | -0.233% |
| O=C(NCc1nnc(C(=O)Nc2ccc(C(F)(F)F)cc2Cl)o1)c1ccccc1 | -2.31% |
| Nc1c(C(=O)c2cccs2)sc2nsc(SCCN3CCCCC3)c12 | 99.5% (active) |
| COC(=O)c1ccccc1NC(=O)c1ccc(C#N)cc1 | 0.34% |
| C=CCC1=C/C(=C\c2c(N)n3nc(CC(=O)N4CCOCC4)sc3nc2=O)C=C(OC)C1=O | 162% (active) |
| COc1ccc(CNC(=O)c2cc3c(-c4ccccc4F)nn(C)c3s2)c(OC)c1 | -0.894% |
| Cc1ccc2nc(-c3ccc(C)c(NC(=O)Cc4ccccc4)c3)oc2c1 | -0.54% |
| Cc1ccc(-n2nc(C)c3c(C)cc(=O)n(CC(=O)Nc4ccc(C(C)C)cc4)c32)cc1 | -0.803% |
| NC(=O)c1ccc(NC(=O)COC(=O)c2c3c(nc4ccccc24)/C(=C\c2ccc4c(c2)OCO4)CCC3)cc1 | 50.8% (active) |
| Cc1ccc(S(=O)(=O)NC(N)=NCCC[C@@H](NC(=O)CNC(=O)c2ccccc2)C(=O)Nc2cc(C(F)(F)F)ccc2Cl)cc1 | -1.22% |

| SMILES | activation |
| --- | --- |
| Cc1ccc(C2c3[nH]c4ccccc4c3CCN2C(=O)c2cccc(C)c2)cc1 (stereo unspecified) | 0.132% |
| O=C(CC(NCc1cccnc1)C(=O)O)Nc1ccc(O)cc1 (stereo unspecified) | 0.363% |
| Cc1ccccc1C(=O)Nc1sc2c(c1C(=O)N1CCC(C)CC1)CCCC2 | -0.34% |
| Cc1noc(/C=C/N(C)C)c1S(=O)(=O)N1CCCC(C(=O)Nc2cccc(F)c2)C1 (stereo unspecified) | -0.115% |
| COC1=C/C(=C/c2c(N)n3nc(CC(=O)N4CCOCC4)sc3nc2=O)C=CC1=O | 15.5% |
| CCOC(=O)CC1C(=O)NCCN1c1nc2c(C)cccn2c(=O)c1/C=C1\SC(=S)N(C(C)CC)C1=O (stereo unspecified) | 52.4% (active) |
| COc1ccc(-n2ccn(CC(=O)Nc3ccc(C)c(C)c3)c(=O)c2=O)cc1OC | 0.851% |
| COc1ccc(NC(=O)CSc2nc3ccccc3n2CC(=O)N2CCCCC2C)cc1 (stereo unspecified) | -0.312% |
| CCOc1ccc(C2C(=O)N(C3CCCCC3)CC(=O)N2CCC2=CCCCC2)cc1OC (stereo unspecified) | 0.439% |
| CC1CCCN(c2csc3ccc(F)cc3c2=O)C1 (stereo unspecified) | 0.824% |
| O=C(CCSCc1cccc(F)c1)NCc1ccccc1 | -0.592% |
| COc1cccc(C(=O)NC(=O)Nc2nc(C)cc(C(F)(F)F)n2)c1 | 1.04% |
| O=C(NCc1ccc(Cl)cc1)c1ccc2c(c1)nnn2C1CCCC1 | -0.129% |
| COc1ccc(OCCCn2cccc2/C=C2/C(=N)N3OC(C)=CC3=NC2=O)cc1 | -0.544% |
| CCOC(=O)c1ccc2[nH]c3c(c2c1)CCCC3NC=O (stereo unspecified) | 0.37% |
| CNC(=O)c1ccc(-c2nc(CN3CCc4ccccc43)c(C)o2)cc1 | -1.17% |
| COc1ccc(C(=O)Nc2nonc2-c2ccc(OC)c(OC)c2)cc1Cl | -1.06% |
| Cc1cccc(C(C)C)c1NC(=O)C(NS(=O)(=O)c1cccc2nsnc12)c1ccccc1 (stereo unspecified) | -0.333% |
